KDM5B inh: inhibitors of human KDM5B histone demethylase; Q9UGL1; KDM5B demethylase, FDH-coupled NADH fluorescence (FDH is formaldehyde dehydrogenase); Potency, µM (titrated, usually from 57.7 µM), usual class: inhibitors; 220,000 tested, 2.6% active; AID 1347165; active means well fitted inhibition curve with a large enough effect; further: 0% is about no effect; nearly all actives have a fitted effect of over 70% in size
Target sequence (Q9UGL1 whole entry, looked up): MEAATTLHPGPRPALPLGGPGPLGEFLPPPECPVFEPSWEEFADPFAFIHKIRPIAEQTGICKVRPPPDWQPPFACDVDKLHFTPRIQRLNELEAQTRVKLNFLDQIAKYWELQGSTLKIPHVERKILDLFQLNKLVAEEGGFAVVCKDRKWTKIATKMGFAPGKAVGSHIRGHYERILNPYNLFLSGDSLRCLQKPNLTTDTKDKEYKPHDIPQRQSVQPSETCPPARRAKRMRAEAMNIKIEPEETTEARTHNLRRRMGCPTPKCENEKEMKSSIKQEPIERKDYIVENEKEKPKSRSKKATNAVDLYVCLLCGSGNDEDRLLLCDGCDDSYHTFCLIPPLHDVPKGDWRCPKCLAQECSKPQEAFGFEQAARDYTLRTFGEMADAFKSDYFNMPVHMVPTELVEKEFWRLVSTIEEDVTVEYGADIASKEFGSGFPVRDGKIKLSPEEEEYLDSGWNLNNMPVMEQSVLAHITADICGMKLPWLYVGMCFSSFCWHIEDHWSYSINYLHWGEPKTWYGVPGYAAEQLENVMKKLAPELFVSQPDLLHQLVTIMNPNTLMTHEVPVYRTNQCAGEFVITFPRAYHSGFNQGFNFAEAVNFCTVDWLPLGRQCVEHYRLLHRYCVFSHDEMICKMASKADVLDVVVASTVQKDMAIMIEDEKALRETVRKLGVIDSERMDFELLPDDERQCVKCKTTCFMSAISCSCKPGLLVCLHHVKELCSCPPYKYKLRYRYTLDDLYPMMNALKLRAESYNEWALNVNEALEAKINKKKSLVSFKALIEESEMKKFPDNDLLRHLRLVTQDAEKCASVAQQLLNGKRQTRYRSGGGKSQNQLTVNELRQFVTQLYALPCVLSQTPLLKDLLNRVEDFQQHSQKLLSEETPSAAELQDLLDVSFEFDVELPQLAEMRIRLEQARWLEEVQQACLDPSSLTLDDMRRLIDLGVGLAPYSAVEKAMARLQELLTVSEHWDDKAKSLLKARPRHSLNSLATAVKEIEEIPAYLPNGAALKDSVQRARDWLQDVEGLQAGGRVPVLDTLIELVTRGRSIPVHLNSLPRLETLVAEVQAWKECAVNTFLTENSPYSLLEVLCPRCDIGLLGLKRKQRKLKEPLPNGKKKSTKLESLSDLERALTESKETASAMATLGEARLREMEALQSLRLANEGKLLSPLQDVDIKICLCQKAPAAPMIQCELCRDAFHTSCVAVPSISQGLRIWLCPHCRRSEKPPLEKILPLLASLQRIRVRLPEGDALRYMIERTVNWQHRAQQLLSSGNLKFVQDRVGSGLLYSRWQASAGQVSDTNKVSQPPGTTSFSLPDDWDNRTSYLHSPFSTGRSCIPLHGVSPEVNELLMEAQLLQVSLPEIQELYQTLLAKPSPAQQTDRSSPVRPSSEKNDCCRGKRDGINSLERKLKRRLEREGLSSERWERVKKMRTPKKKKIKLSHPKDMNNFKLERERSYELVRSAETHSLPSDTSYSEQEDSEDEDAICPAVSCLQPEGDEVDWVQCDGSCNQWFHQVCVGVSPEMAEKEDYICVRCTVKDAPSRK
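Coupled FDH/NAD⁺ fluorescence readout. KDM5BΔAP 200 nM final; compound titration, 10 min RT preincubation; substrate mix 12.5 µM H3K4me3, 25 µM 2-OG, 50 µM Fe(II), 100 µM ascorbate, 0.25 mM NAD⁺, 0.25 U/mL FDH; ΔRFU over 30 min.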
The depositor's hits bear a star; i = inactive; ! = not active in a repeat; [ ] = dose if it differs, or a comment. The full list was thinned out, with hits kept by preference. Potency means the concentration at half of the fitted maximal effect.

SMILES | KDM5B inh
O[C@H]1[C@H](NCc2cccc(C(F)(F)F)c2)[C@@H](c2ccc(N3CCOCC3)nc2)C[C@H]1O | 32µM*
COc1cccc(/C=C(\C#N)C(=O)Nc2ccccc2C(=O)O)c1OC | i
Cc1oc2c(C)c3o/c(=N/O)c4c(c3cc2c1C)CCCC4 | i
CC(=O)N1CCN(C(=O)C[C@@H]2C[C@@H](C(C)C)[C@H](CNC(=O)c3cncnc3)C=C2C)CC1 | i
CN1CC2(CCCN(Cc3cc4ccccc4n(C)c3=O)C2)OC1=O (stereo not given) | 22µM*
COc1ccc(-c2nc3c(c(=O)[nH]2)CCN(C(=O)COc2ccccc2C)C3)cc1 | 25µM*
O=C(c1ccccc1-c1ccccc1F)N(Cc1cccnc1)C1CC1 | i
COCCn1cnnc1SCc1ccc(Br)cc1 | i
COc1cccc(CNC(=O)C2Cn3cccc3C(=O)N2)c1OC (stereo not given) | i
CCN1CC2(CCN(C(=O)c3cccc(Cn4cccn4)c3)CC2)OC1=O | i
CN1CCC2(C1)CN(Cc1ccccc1)c1ccc(C(=O)NC3COC3)cc12 (stereo not given) | 40µM*
CCOC(=O)CSc1nc2c(c(=O)[nH]c(=O)n2C)n1C(C)C | i
O=C1NC2(CCCN([S+](=O)([O-])c3cccs3)C2)Oc2ccccc21 (stereo not given) | i
COCCNC(=O)c1ccc2c(c1)C1(CCN(CC3CC3)C1)CN2Cc1ccccc1 (stereo not given) | 35µM*
CCCCn1nc(C2CCOC2)nc1-c1cnc(NC)nc1 (stereo not given) | 25µM*
O=C(CCC1CCN(C(=O)c2ccccc2)CC1)N1CCC(Cc2ccccc2)CC1 | i
Cc1ncccc1C(=O)N1CCC2(CCN(Cc3ccccn3)CC2)C(CO)C1 (stereo not given) | i
C#CCOc1ccccc1-c1c(-c2ccccc2)ncn1CCCO | i
Cc1c(C(=O)OC(C)C)sc(NC(=O)C2c3ccccc3Oc3ccccc32)c1C#N | i
O=C(OCC1CC1(Cl)Cl)c1ccccc1C(=O)c1ccc(Cl)cc1 (stereo not given) | i
C=CC[N+]12CCCCC1[C@H](CO)CCC2 (stereo not given in full) | i
CCOCC(=O)N1CCc2nc3cc(-c4ccc(OC)cc4)[nH]n3c(=O)c2C1 | 25µM*
O=C(Nc1ccccc1)NC1CCN(c2nc3ncccc3o2)CC1 | 25µM*!
COc1ccc(CCNC(=O)c2c(C)noc2-c2ccccc2OC)cc1OC | i
Cn1cccc1C(=O)N1CC(Oc2ccc(-c3nc(-c4ccccc4)no3)cc2)C1 | 28µM*
SMILES | KDM5B inh
COc1ccc(-c2nc(-c3ccccc3)nc3c2CN(C(=O)Cc2cccc(Cl)c2)CC3)cc1 | i
CCc1noc(-c2nc(-c3ccccc3C)no2)n1 | i
CN(C(=O)Cn1c(=O)n(Cc2ccc3c(c2)OCO3)c(=O)c2sccc21)C1CCCCC1 | i
CN(Cc1ccc2c(c1)CCO2)C1CCc2nn(CC3CC3)c(=O)n2CC1 (stereo not given) | i
O=C1[C@@H]2C[C@@H](CN2Cc2ccnc3ccccc23)Oc2ccccc2N1CC1CC1 | 35µM*
COc1ccc(S(=O)(=O)NC[C@@H]2C=C(C)[C@H](CC(=O)N3CCN(C)CC3)C[C@H]2C(C)C)cc1 | i
O=C(OCC(=O)c1c[nH]c2ccccc12)c1ccc2ccccc2n1 | i
CCCCNc1nc(-c2cccc(OC)c2O)nc2ccccc12 | i
COc1ccc(-c2c3c(=O)n(CCCN4CCOCC4)ccc3nc3nc(C)nn23)cc1 | i
Cc1ccc(S(=O)(=O)NCC2CCC(C(=O)NCC(=O)N3CCc4ccccc4C3)CC2)cc1 (stereo not given) | i
Cc1ccc(-c2cn3c(n2)CO[C@@H](CNCc2ccc(-c4ccccn4)cc2)C3)cc1 | i
O=C(Cc1ccncc1)N1CCC2(CC1)NCCc1c2[nH]c2ccccc12 | i
Cc1nc(C)c(C(=O)N2CCCn3cc(-c4ccccc4F)nc32)s1 | i
CN(C)C[C@@H]1CN(C)C[C@H]1NC(=O)c1ccccc1OC(F)(F)F | i
COc1ccc(N(C)C(=O)CCc2c[nH]c3ccccc23)cc1OC | i
COc1ccc([C@@H]2CN(c3ncccc3C#N)C[C@H]2NC(C)=O)cc1 | 28µM*
CC(NC(=O)NOCc1ccccc1)c1ccc(C#N)cc1 (stereo not given) | i
Cn1ccc(C(=O)N2CC(CNC(=O)Cc3ccccc3)C3(C2)CN(c2ccccc2)C3)n1 (stereo not given) | i
COc1ccc2c(c1)CCN=C2C[C@H]1CN(C(=O)c2c(C)noc2C)CC[C@H]1CC(=O)O | 22µM*
Cc1ccccc1CN1CCc2nc(C(=O)NCCOc3ccccc3)oc2CC1 | 32µM*
Cc1sc(N2CC(C(=O)OCC(=O)c3ccc(Br)cc3)CC2=O)nc1-c1ccccc1 (stereo not given) | i
CSc1ncc(Cl)c(C(=O)NCc2cccnc2)n1 | i
Clc1ccc(CSc2c[nH]c3ccccc23)cc1 | i
Cc1ccccc1CC(=O)N1CCN(c2cc(-c3ccc(Cl)cc3)[nH]n2)CC1 | i
COC(=O)C1CN(C)CCC1=O (stereo not given) | i
SMILES | KDM5B inh
O=C(c1ccc(F)cc1)N1CCC(c2nc3ccccc3s2)CC1 | i[11.5 µM]
CCN(CC)Cc1cc(C(=O)N[C@H](c2cccs2)C2CC(O)C2)c(C)o1 (stereo not given in full) | i
O=C(COc1ccccc1)N(Cc1ccc(-c2ccc(Cl)cc2)o1)C1CCS(=O)(=O)C1 (stereo not given) | i
Cn1cc2c3c(cccc31)CN(C(=O)c1ccccc1Br)CC2 | i
COc1ccc(CN2CCOC[C@H]2c2ncc(-c3ccc(OC)cc3)[nH]2)cc1 | i
Nn1c(SCC(=O)Nc2cccc(C(F)(F)F)c2)nnc1-c1cc(-c2ccc(Cl)cc2)n[nH]1 | i
Cc1ccc(-n2ncc3c(=O)n(-c4ccc5c(c4)OCCO5)c(-c4ccco4)nc32)cc1C | i
COc1ccc(Cl)cc1C(=O)N1CCCN(c2cc(-c3ccccc3)[nH]n2)CC1 | i
CSc1nn(CCN(C)C)c2nc3sc4c(c3c(=O)n12)CCCCC4 | i
NC(=O)[C@@H](Cc1c[nH]c2ccccc12)NC(=O)[C@H]1CN(C(=O)c2cccc(F)c2)CCN1C(=O)C1CCNCC1 | i
CN=Cc1cc(C(C)(C)C)cc(C(C)(C)C)c1O | i
O=C(Nc1ccccc1)c1nc2c(o1)CCN(Cc1ccc(F)c(Cl)c1)CC2 | 28µM*
Cc1noc(-c2cccc(F)c2)c1C(=O)NCCc1cccc(Cl)c1 | i
Cc1nnc(-c2cc(-c3ccccc3Oc3ccccc3)ccn2)n1CCN1CCOCC1 | i
O=C(CCCc1nc2ccccc2[nH]1)N1CCc2c(nc3cc(-c4ccccc4)[nH]n3c2=O)C1 | 32µM*
Cc1ccc(-c2cc3c(=O)n(CCNC(=O)Cc4cccs4)ccn3n2)cc1C | i
CN1CC(CO)C2(CCN(Cc3ccc(Cl)cc3)CC2)C1 (stereo not given) | i
COc1ccccc1-c1cc(C(=O)N2CCCC2)nc2c1cnn2C | 79µM*
O=C(Cc1n[nH]c(=O)c2ccccc12)Nc1ccc(F)cc1 | i
COc1ccc(OC)c(CN2CCNc3cc(-c4ccnc(C)c4)ncc3C2)c1 | i
O=C(Cc1cccc2ccccc12)N(Cc1ccc2cc[nH]c2c1)C1CC1 | i
Cc1ccc(-c2c(C)nn3c2NC(=O)CCC3=O)cc1S(=O)(=O)NCc1ccc(F)cc1 | i
CN(C)C(=O)c1cc2c(s1)CCC(C(=O)N1CCN(c3cccc(Cl)c3)CC1)C2 (stereo not given) | i
Cc1ccc(Sc2ncccc2Cl)cc1 | i
Cc1ccc(Cn2c(C)c3cnn(CC(=O)NCc4cccnc4)c(=O)c3c2C)cc1 | i
N#CCC(=O)c1ccc2c(c1)OCO2 | i

Screening results from PubChem.
